SW480 rerep = inducers of DNA re-replication in SW480 colon cancer cells; SW480 DNA re-replication, Hoechst DNA content imaging, 48 h; Potency, µM (top dose mostly 46.1 µM), usual class: activators; hit rate 1.8% among 340,000; AID 624297; further: nearly all actives have a fitted effect of over 55% in size
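Treated cells incubate 48 hr (37 C, 5% CO2), are stained 40 min with Hoechst, and nuclear fluorescence is enumerated; a rise in nuclei with high DNA signal marks re-replication.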
ATXN2 expr inh = ATXN2 expression inhibition; hit rate 0.72% among 360,000; AID 1745845; HEK-293 ATXN2-luciferase reporter, luminescence, 24 h; Potency, µM (series often up to 57 µM), most hits filed as inhibitors; further: nearly all actives have a fitted effect of over 55% in size
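ATXN2-luciferase reporter cells (luciferase flanked by upstream and downstream ATXN2 gene portions) were treated 24 h at 37 °C with compounds at up to 57 uM. SteadyGlo luminescence gave expression; GF-AFC fluorescence gave viability.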
MCF10A rerep = induces DNA re-replication in MCF 10a normal breast cells | MCF 10A DNA re-replication, Hoechst nuclear intensity, 48 h | Potency, µM (series often up to 46.1 µM), usual class: activators | hit rate 2.9% among 350,000 | AID 624296; further: nearly all actives have a fitted effect of over 50% in size
PINK1 modulator = PINK1 expression modulation. PINK1 immunofluorescence, high-content cytometry, 24 h. Potency, µM (series often up to 76.6 µM), actives largely listed as activators. hit rate 0.2% among 410,000. AID 624263; active means well fitted activation curve with a large enough effect; inconclusive means small, poorly fitted or top-dose-only effect; cell line not stated here; further: nearly all actives have a fitted effect of over 65% in size
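Readout is PINK1 immunofluorescence, quantified alongside mitochondrial, cell and nuclear markers by laser-scanning microplate cytometry. Cells from a stable line were exposed to compound titrations (5 concentrations) for 24 hours, with CCCP controls.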
IL-1B inflam inh = inhibitors of inflammasome signaling (IL-1 beta secretion); THP-1 LPS/ATP IL-1B secretion, AlphaLISA, 16 h; hits give low values; activity change, % at 57.5 µM; hit rate 4.7% among 360,000; in the data active means activity change below about -50%; inconclusive means mostly about -30% to -49%
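Secreted IL-1B measured by AlphaLISA bead assay after 16 h compound exposure of THP-1 cells; compounds (final up to 57.5 uM) added 1 h before LPS (250 ng/mL) and ATP (1.25 mM) stimulation; lower signal means less secretion.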
S2 tox = reduces viability in counter-screen for ATXN expression inhibitors. S2 cells (HEK-293 line with an ATXN2-luciferase reporter) viability, CellTiter-Fluor protease fluorescence, 24 h. Potency, µM (titrated, usually from 56.7 µM), actives largely listed as cytotoxic. hit rate 0.49% among 400,000; further: nearly all actives have a fitted effect of over 40% in size
A number is an active result; i = inactive; ? = inconclusive; nt = not tested or not shown; ! = a repeat was not active; [ ] = dose if it differs, or a comment. Only some compounds are listed: those with a hit (about 7.1% of all), similar ones and a draw of the others. Unless noted, the call rests on the fitted dose curve; in most records, active means well fitted curve in the direction sought with a large enough effect; inconclusive means small, poorly fitted or top-dose-only effect, or another doubt; inactive means no such curve, though single readings can be large; an effect the other way counts as inactive or inconclusive.

SMILES	SW480 rerep	ATXN2 expr inh	MCF10A rerep	PINK1 modulator	IL-1B inflam inh	S2 tox
O=C(/C=C/c1ccc(O)cc1)c1ccccc1	i	i	?	i	?	i
Cc1ccc(C2=CSC3=NCCN23)c(C)c1	i	i	i	i	i	i
CCN1CCN(c2ccc(NC(=O)c3ccco3)cc2Cl)CC1	i	i	i	i	i	i
Cc1sc2ncn(CC(=O)N3CCN(c4ccccc4F)CC3)c(=O)c2c1S(=O)(=O)N1CCC(C)CC1	nt	i	nt	i	nt	i
C[C@@H](O[C@H]1OCCN(Cc2n[nH]c(=O)[nH]2)[C@@H]1c1ccc(F)cc1)c1cc(C(F)(F)F)cc(C(F)(F)F)c1	nt	?	nt	nt	nt	32µM
CCOC(=O)c1c(N)c2cc([N+](=O)[O-])ccc2n1C	i	nt	i	i	i	i
COc1cccc(C(=O)Nc2ccc(Cl)c(C(F)(F)F)c2)c1	i	i	i	i	?	?
O=Nc1nc2ncccn2c1-c1ccccc1	9.2µM	i	13µM	i	-83.6	i
N#CCCN(C(=S)Nc1ccc(S(=O)(=O)N2CCOCC2)cc1)c1ccccc1F	i	i	i	i	i	i
COCCCn1c(=NC(C)=O)c(C#N)cc2c(=O)n3cccc(C)c3nc21	5.8µM	i	18.4µM	i	nt	nt
CN(C)C(=O)[C@@H]1C[C@@H](Sc2nc3ccccc3[nH]2)CN1Cc1ccnc2ccccc12	nt	nt	nt	i	nt	i
CCN(CC)CCN(C(=O)/C=C/c1cccs1)c1nc2ccc(Cl)cc2s1	?	nt	i	i	i	i
COc1ccc(CCNC(=O)CCCn2c(=O)c3ccccc3n(Cc3cccc(Cl)c3)c2=O)cc1OC	nt	?	nt	i	nt	nt
Cc1nc2cc(C(=O)N3c4ccccc4CC3C)ccc2s1 (stereo unspecified)	?	i[11.3 µM]	i	i	i	i
COc1cc(-c2nnc(SCc3c(F)cccc3Cl)o2)cc(OC)c1OC	i	i	?	i	-58	i
CC1=NN(c2ccccc2)C(=O)/C1=C/C=C/C=C/N(C)C	i	?	i	i	i	14.1µM
CCN1CCN(Cc2c3ccccc3cc3ccccc23)CC1	i	i	i	i	-86	i
CC1=CC(C)(C)Nc2ccc(OC(=O)CN3C(=O)c4cccc5cccc(c45)C3=O)cc21	?	?	15µM	i	-107	i
COC(=O)c1ccc(N2CCN(C(=O)c3ccccc3)CC2)c(NC(C)=O)c1	i	i	i	i	-107.0	i
Cc1ccc(NC(=O)C(Cc2ccccc2)n2cccc2)cc1C (stereo unspecified)	nt	nt	nt	i	nt	nt
COCCCn1c(=NC(=O)c2ccccc2)c(C#N)cc2c(=O)n3cccc(C)c3nc21	i	i	6.51µM	i	i	nt
Cc1cc(C(=O)CSc2nnc(N)s2)c(C)n1CCc1ccc(Cl)cc1	i	i	i	i	i	i
CC1=Nc2ccc(C)cc2/C1=C/c1c(N)n2c(S(=O)(=O)C(C)C)nsc2nc1=O	i	i	?	i	i	?
C/C(=N\NC(=O)COc1cccc(C)c1)c1ccc2ccccc2c1O	23.1µM	?	13µM	i	i	i
CC(C)(C)OC(=O)N1CCC(C(=O)N[C@@H](Cc2ccccc2)C(=O)O)(c2ccccc2)CC1	0.461µM!	i	?	i	i	i
CCCCC[C@@H](C)N1C[C@H](COCc2ccccc2)Oc2cc(N3CC[C@@H](N(C)C)C3)ccc2S1(=O)=O	nt	?	nt	i	-92	25µM
CCCCCOC(=O)C1=C(C)NC(=O)NC1c1ccc2c(c1)OCO2 (stereo unspecified)	i	i	i	i	-54	i
COc1ccccc1NC(=O)c1ccccc1NS(=O)(=O)c1cccs1	i[1.84 µM]	i	i	i	i	?
CCOc1ccccc1CNC(=O)C1CCN(c2nnc(-n3c(C)ccc3C)s2)CC1	nt	nt	nt	i	nt	nt
CCOC(=O)c1c(O)c2cc(Cl)ccc2n(CC)c1=O	?	i	i	i	nt	i

Screening results as filed in PubChem.
